G9a block – inhibitors of human histone lysine methyltransferase G9a; Q96KQ7; G9a H3K9 monomethylation, AlphaScreen, 2 h; Potency, µM (top dose mostly 102 µM), inactives show at the top dose activity, negative = inhibition, hits mostly inhibitors; 8.8% of 350,000 active; note: % is set by controls: 0 for no effect and ±100 for the full control effect; nearly all actives have a fitted effect of over 75% in size
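Enzyme 20 nM + cpd, 15 min RT; add b-H3K9 pep 500 nM / SAM 20 uM; 2 h RT; anti-H3K9me1 Ab 0.5 ug/mL + SA donor / anti-rabbit acceptor beads 20 ug/mL each, 10 min; AlphaScreen read.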
VDR inhibitor – inhibitors of human vitamin D receptor; Potency, µM, for inactives: max response, negative = inhibition, hits mostly inhibitors; P11473; VDR-SRC2-3 peptide fluorescence polarization, 2 h; 0.93% of 400,000 active; AID 504847; note: % is set by controls: 0 for no effect and ±100 for the full control effect
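Compounds are added to VDR with labelled SRC2-3 coactivator peptide and held 2 h at room temperature. Inhibition of the VDR–peptide interaction is then read as a change in fluorescence polarization.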
Glioma ERSR ind – induces the endoplasmic reticulum stress response in human glioma cells. U87-MG GRP78 promoter luciferase reporter, 16 h. AID 602332. 0.02% of 420,000 active. Potency, µM, inactives show at the top dose activation, hits mostly activators; note: series mostly up to about 76 µM; % of control where 0% means no effect; nearly all actives have a fitted effect of over 35% in size
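Stably transfected U87-MG human glioma cells carrying a GRP78-based luminescent sensor were seeded at 1000 cells/well, pin-dosed with compounds and incubated 16 h. Luciferase reagent was then added, and end-point luminescence was read after 10 min at room temperature.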
Sfp inh – Sfp phosphopantetheinyl transferase inhibition | AID 1490 | 3.5% of 310,000 active | Potency, µM, for inactives: largest response in the series, negative = inhibition, hits mostly inhibitors | Q9F4F7 | Biochemical Sfp PPTase activity, qHTS;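 note: the enzyme is Sfp with the accession as filed and its product quenches rhodamine fluorescence; 0% = enzyme reaction without inhibitor and -100% = no enzyme wells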
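Step 1, compound plus 15 nM Sfp-PPTase, 15 min, room temperature. Step 2, add rhodamine-CoA (5 uM) and BHQ-2-YbbR (12.5 uM). Step 3, read 525/598 nm fluorescence at 0 and 30 min.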
ALOX12 inh – inhibitors of human 12S-lipoxygenase ALOX12. P18054. purified 12hLO, xylenol orange hydroperoxide absorbance. Potency, µM (highest dose often 108 µM), without a hit: at the highest dose activity change, negative = inhibition, actives largely listed as inhibitors. 1.1% of 580,000 active. AID 1671190; note: % is set by controls: 0 for no effect and ±100 for the full control effect
Target sequence (P18054 whole entry, looked up): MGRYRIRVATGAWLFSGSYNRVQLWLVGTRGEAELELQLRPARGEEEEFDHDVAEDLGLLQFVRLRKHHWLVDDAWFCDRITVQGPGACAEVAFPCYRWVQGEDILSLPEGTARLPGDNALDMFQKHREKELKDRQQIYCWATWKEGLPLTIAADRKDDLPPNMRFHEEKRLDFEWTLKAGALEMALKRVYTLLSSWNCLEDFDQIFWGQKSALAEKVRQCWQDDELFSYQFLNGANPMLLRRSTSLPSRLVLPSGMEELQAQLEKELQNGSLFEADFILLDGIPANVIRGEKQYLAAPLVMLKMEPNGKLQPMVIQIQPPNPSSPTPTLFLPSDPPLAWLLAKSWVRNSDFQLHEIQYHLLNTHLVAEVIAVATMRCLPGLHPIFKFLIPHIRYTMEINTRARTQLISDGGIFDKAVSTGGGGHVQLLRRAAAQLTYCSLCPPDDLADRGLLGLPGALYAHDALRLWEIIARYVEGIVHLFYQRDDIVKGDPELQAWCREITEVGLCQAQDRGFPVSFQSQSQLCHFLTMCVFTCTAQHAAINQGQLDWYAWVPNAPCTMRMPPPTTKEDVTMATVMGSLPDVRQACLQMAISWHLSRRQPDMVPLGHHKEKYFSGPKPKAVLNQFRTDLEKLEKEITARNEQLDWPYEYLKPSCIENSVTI
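Hydroperoxide product was detected by ferrous iron/xylenol orange as the 573 to 405 nm absorbance ratio. Arachidonic acid at 40 uM (final) was turned over for 30 min at room temperature by 150 nM human 12hLO, pH 7.0 Hepes buffer, after 15 min compound preincubation.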
* hit, by the source's call; [ ] = remark or other dose. Many of the other results were omitted from the sample, so hits are more common in it than they were. Calls come from the whole dose curve; as a rule, active = well fitted curve in the direction sought with a large enough effect; inconclusive = small, poorly fitted or top-dose-only effect, or another doubt; inactive = no such curve, though single readings can be large; an effect the other way counts as inactive or inconclusive. Potency is the fitted concentration of half-maximal effect.

`Cn1nc([N+](=O)[O-])c(C(C#N)c2ccccn2)c(Cl)c1=O` (configuration not stated) gave G9a block 11µM*, VDR inhibitor -6%, Glioma ERSR ind -13%, Sfp inh -5% and ALOX12 inh -10%.
For CCN(CC)CCCNc1cc(C)nc2cc(-c3cccs3)nn12 the results were G9a block 45µM*, VDR inhibitor 4%, Glioma ERSR ind -4%, Sfp inh 21% and ALOX12 inh -10%.
c1cc2c(cc1OCCNC1CCCC1)CCC2 was read as G9a block 22µM* and Sfp inh -24%.
For Cc1cc(C)c(CN2CCC3(Cc4ccccc4CNC3=O)C2)c(C)c1 (configuration not stated) the results were ALOX12 inh 1µM*.
For CCOC(=O)c1ccccc1NC(=O)c1ccccc1SC the results were G9a block inconclusive, VDR inhibitor -7%, Glioma ERSR ind 1%, Sfp inh -25% and ALOX12 inh inconclusive.
`CC(=O)Nc1sc(N/N=C/c2ccccc2F)nc1-c1ccc(C)cc1` gave G9a block 14µM*, VDR inhibitor inconclusive, Glioma ERSR ind 6%, Sfp inh -21% and ALOX12 inh inconclusive.
For CC(=O)Nc1ccc(C(=O)OCC(=O)N2CCOCC2)cc1 the results were ALOX12 inh -8%.
O=C(Cc1n[nH]c(=O)c2ccccc12)NC(c1ccccc1)C1CC1 (configuration not stated) was read as ALOX12 inh -2%.
CC(=O)N1CCc2nc3sc(C(=O)Nc4cccc(F)c4)c(N)c3c(C(F)(F)F)c2C1 was read as ALOX12 inh -12%.
NC(c1ccccc1)c1cccnc1 (configuration not stated) was read as G9a block -1%, VDR inhibitor -13%, Glioma ERSR ind -3%, Sfp inh -23% and ALOX12 inh inconclusive.
O=C(C1=C[C@@H]2[C@H]3C(=O)N(c4ccccc4Cl)C(=O)[C@H]3[C@@H](C(=O)c3ccc(Cl)cc3)N2C=C1)c1ccccc1 was read as G9a block 8.9µM* and Sfp inh -6%.
Screening Cc1cc(C)cc(-n2nnnc2SCCCn2c(=O)c3c(ncn3C)n(C)c2=O)c1 returned ALOX12 inh 19%.
`Cc1onc(-c2ccccc2)c1C(=O)NC(=S)NNC(=O)c1cc(-c2ccc(F)cc2)n[nH]1` gave G9a block 50µM*, VDR inhibitor 1%, Glioma ERSR ind 5%, Sfp inh 21% and ALOX12 inh 45µM*.
For COc1cccc(-c2cc(C3CCN(C(=O)Nc4cc(Cl)ccc4C)CC3)[nH]n2)c1 the results were ALOX12 inh -3%.
For COc1ccc(-c2nc(CS(=O)CC(=O)NCCC3=CCCCC3)c(C)o2)cc1 (configuration not stated) the results were G9a block 79µM*, VDR inhibitor -17%, Glioma ERSR ind 3%, Sfp inh inconclusive and ALOX12 inh 12%.
For Cc1ccc(CSc2nc3nc[nH]c3c(=O)[nH]2)cc1 the results were ALOX12 inh -29%.
For N#Cc1cccc(NC(=O)NCCNc2ccccn2)c1 the results were ALOX12 inh 14%.
Cc1cc(C)c(OCCCNC2CCCC2)c(Br)c1 was read as VDR inhibitor -16%, Glioma ERSR ind -4%, Sfp inh -29% and ALOX12 inh inconclusive.
Screening CCCN1CC=C2C(C#N)=C(N)C(C#N)(C#N)C(c3cccc(OC)c3OC)C2C1 (configuration not stated) returned G9a block inconclusive, VDR inhibitor -27%, Glioma ERSR ind -3%, Sfp inh 20% and ALOX12 inh 4%.
Cc1ccc(C)c(S(=O)(=O)N/N=C/c2ccc(C(=O)O)cc2)c1 was read as G9a block 35µM*, VDR inhibitor -16%, Glioma ERSR ind -5%, Sfp inh 1% and ALOX12 inh -4%.
Screening CNC(=O)c1cccc(CNC(=O)C(C)(C)NC(=O)OC(C)(C)C)c1 returned ALOX12 inh 0%.
`O=C(Nc1nnc(-c2ccncc2)o1)C1CCCCC1` gave G9a block inconclusive, VDR inhibitor -17%, Glioma ERSR ind -4%, Sfp inh -2% and ALOX12 inh -9%.
Cc1ccc(C)c(-c2cc(C(=O)NC3CCCC3)c3cc(Br)ccc3n2)c1 was read as ALOX12 inh -13%.
`O=c1oc2cc(O)ccc2cc1-c1nc2c(s1)CCc1ccccc1-2` gave G9a block 55%[59 µM], VDR inhibitor -16%, Glioma ERSR ind -2%, Sfp inh 56µM* and ALOX12 inh inconclusive.
`CCc1sc(C(=O)OC(C)C(=O)Nc2cc(C)no2)cc1C` (configuration not stated) gave ALOX12 inh -5%.
`CCN(Cc1ccccc1)C1CCN(Cc2ccccc2)CC1` gave G9a block 71µM*, VDR inhibitor -4%, Glioma ERSR ind -2% and Sfp inh 5%.
CC(CN1CCCCC1)OC(=O)c1ccc2c(c1)OCO2 (configuration not stated) was read as G9a block -5%[12.7 µM], VDR inhibitor 9%, Glioma ERSR ind 3%, Sfp inh 6% and ALOX12 inh -81%.
Screening COc1cc(C(C[N+](=O)[O-])c2c(N)n(C)c(=O)n(C)c2=O)ccc1O (configuration not stated) returned G9a block 50µM*, VDR inhibitor inconclusive, Glioma ERSR ind -16%, Sfp inh -2% and ALOX12 inh -1%.
For Cc1ccc(NC(=O)C2CCN(c3cc(C(F)(F)F)ncn3)CC2)cc1Cl the results were ALOX12 inh 9%.
CCCSc1nnc(N2C(=O)C(O)=C(C(=O)c3ccco3)C2c2ccccc2F)s1 (configuration not stated) was read as VDR inhibitor inconclusive, Glioma ERSR ind -1%, Sfp inh 40µM* and ALOX12 inh 40µM*.
For CCn1cc(CN2CC(Oc3ccc(-c4noc(-c5cccnc5)n4)cc3)C2)cn1 the results were ALOX12 inh 44%.
Screening CN1CCN(C(=O)CCn2c(-c3ccccc3)cc3ccccc32)CC1 returned ALOX12 inh 8%.
For O=C1N[C@H](CC(=O)N2CCN(c3ccc(C(F)(F)F)cn3)CC2)C(=O)Nc2ccccc21 the results were ALOX12 inh -2%.
For O=C(NNc1ccccc1)Nc1cc(Cl)ccc1Cl the results were VDR inhibitor 40µM*, Glioma ERSR ind 0% and ALOX12 inh inconclusive.

Screens deposited in PubChem BioAssay by National Center for Advancing Translational Sciences (NCATS).
